The list is not random: actives were taken first. Their share in the collection is about 1.1%.
NFkB transloc pot = enhancers of NFkB p65 translocation in HUVEC – imaging, IL-1B stimulus, high-content imaging, primary screen. HUVEC IL-1B NFkB p65 nuclear translocation imaging. activation, % at 2 µM. 94,000 compounds, 0.3% hits. AID 819, 2007;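 active means activation above 40%, about the mean plus 3 SD, also judged a hit on visual image review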;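 further: percent activation is computed from the nuclear over cytoplasmic p65 intensity ratio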
IL1B NFkB inh = inhibitors of IL-1B driven NFkB p65 nuclear import, primary screen, imaging, HUVEC, IL-1B stimulus, high-content imaging; HUVEC IL-1B NFkB p65 nuclear translocation imaging; inhibition, % at 2 µM; 94,000 compounds, 0.43% hits;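 active means inhibition above about 30% together with a positive call from visual inspection of the well image, limit read from the data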;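 further: nuclear over cytoplasmic p65 intensity ratio measured by imaging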
EphB4 antag = EphB4-ephrin-B2 interaction antagonists, primary screen, biochemical, TNYL-RAW peptide probe, fluorescence polarization; 97,000 compounds, 0.15% hits; inhibition, % at 7 µM; EphB4 LBD / TNYL-RAW-Alexa532 peptide;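 active means inhibition above the screen-wide mean inhibition plus 3 SD, cut at about 15% in these data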
Target sequence (P54760 whole entry, looked up, the tested form may be a part): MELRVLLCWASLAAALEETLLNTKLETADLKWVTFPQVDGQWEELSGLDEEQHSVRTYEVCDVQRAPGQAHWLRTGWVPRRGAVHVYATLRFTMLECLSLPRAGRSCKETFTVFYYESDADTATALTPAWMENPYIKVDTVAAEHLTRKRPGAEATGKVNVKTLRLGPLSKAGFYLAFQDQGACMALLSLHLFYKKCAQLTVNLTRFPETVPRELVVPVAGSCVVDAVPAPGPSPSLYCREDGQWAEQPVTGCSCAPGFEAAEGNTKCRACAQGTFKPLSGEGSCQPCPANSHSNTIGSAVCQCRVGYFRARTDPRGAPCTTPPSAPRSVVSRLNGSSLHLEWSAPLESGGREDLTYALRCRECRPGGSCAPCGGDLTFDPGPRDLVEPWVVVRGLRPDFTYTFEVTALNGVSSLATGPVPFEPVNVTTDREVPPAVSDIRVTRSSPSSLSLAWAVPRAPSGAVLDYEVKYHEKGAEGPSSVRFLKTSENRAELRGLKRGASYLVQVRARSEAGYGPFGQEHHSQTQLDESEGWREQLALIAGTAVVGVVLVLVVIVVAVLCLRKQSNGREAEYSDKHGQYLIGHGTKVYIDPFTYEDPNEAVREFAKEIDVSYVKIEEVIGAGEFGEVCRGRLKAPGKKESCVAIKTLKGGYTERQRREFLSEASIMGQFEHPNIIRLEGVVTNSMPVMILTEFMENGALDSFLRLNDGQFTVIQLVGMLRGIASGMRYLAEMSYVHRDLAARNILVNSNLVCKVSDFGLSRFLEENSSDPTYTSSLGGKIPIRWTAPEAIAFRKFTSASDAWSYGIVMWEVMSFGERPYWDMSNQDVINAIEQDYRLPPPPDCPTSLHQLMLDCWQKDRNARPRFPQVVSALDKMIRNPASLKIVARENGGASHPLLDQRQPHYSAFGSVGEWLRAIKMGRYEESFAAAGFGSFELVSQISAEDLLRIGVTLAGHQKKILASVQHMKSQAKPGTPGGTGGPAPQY
Calb biofilm kill = clotrimazole potentiators killing Candida biofilms, primary screen, with clotrimazole, Alamar Blue; C. albicans biofilm + clotrimazole; inhibition, % at 6 µM; 85,000 compounds, 0.14% hits;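 active means inhibition above 20%; inactive means inhibition below 20%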;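 further: preformed 24 hr biofilms exposed to compound for 48 hr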
IL1B cytotox = cytotoxicity in IL-1B stimulated HUVEC, primary screen, cytotoxicity control for IL-1B NFkB translocation project, imaging, Hoechst nuclear count, IL-1B stimulus; 94,000 compounds, 0.41% hits; cell count reduction, % at 2 µM; HUVEC cell count loss; AID 845, 2007;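 active means cell count reduction more than 3 SD above the screen-wide mean, cut at about 70% in these data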
Each line names hits and unclear results; the compound was inactive in the other large screens; [ ] = another dose, or the depositor's remark.

CCCC(=O)Nc1ccc(NC(=O)c2ccco2)c(OC)c1	none
Nc1nc(SCC(=O)NCc2ccccc2)n[nH]1	none
CCN(CC)C(=O)CNC(=O)Cc1ccc(Cl)cc1	none
CN1C(=O)CC(C(=O)O)SC1=Nc1ccc(F)cc1 (stereo not given)	none
Cn1cc(C(=O)NCCN2CCN(c3ccccc3F)CC2)c2c3ccccc3n(C)c2c1=O	none (no result: NFkB transloc pot, IL1B NFkB inh, EphB4 antag, IL1B cytotox)
CC(=O)Cc1nsc(NC(=O)c2cccs2)n1	none
O=C(CSc1nnc(-c2ccco2)n1-c1ccccc1)N1CCOCC1	none
O=C(CN1C(=O)CCSc2ccccc21)Nc1ccc2c(c1)OCCO2	none (no result: Calb biofilm kill)
COc1ccc(OC)c(NC(=O)CNC(=O)c2cccs2)c1	none
O=C(NCCN1CCOCC1)c1cc2cc(Cl)cc(Cl)c2oc1=O	none
O=C(CSc1ccc2nnc(-c3ccccn3)n2n1)N1CCOCC1	Calb biofilm kill 46
O=C(CCn1cccc1)Nc1cccc(F)c1	none
CCOc1ccc(OCCSc2nc3ccccc3o2)cc1	IL1B NFkB inh 41.9
O=C(CSc1ccc(Cl)cc1)NCC1CCCO1 (stereo not given)	Calb biofilm kill 65.3
Cc1cc(SCC(=O)c2cc3ccccc3o2)nc2ccccc12	none
CCC(C)NS(=O)(=O)c1ccc(OC)c(Cl)c1Cl (stereo not given)	none (no result: Calb biofilm kill)
Cc1cc[n+](-c2nc([O-])n(-c3ccccc3)c2C=O)cc1	none
CCCCCCCOC(=O)C1=C(C)Nc2ncnn2C1c1cccs1 (stereo not given)	NFkB transloc pot 41
CSc1ccc(-c2nnn(Cc3ccccn3)n2)cc1	none
CCN(CC)Cc1nc2c(c(=O)[nH]1)C1(CCCCC1)Cc1ccccc1-2	IL1B cytotox 90
CCOCC(=O)Nc1nnc(COC)s1	none
CC12CCC(C(=O)N(CSC(=S)N/N=C\c3ccccc3)C1=O)C2(C)C (stereo not given)	none
COc1cc(S(=O)(=O)n2nnc3ccccc32)c(OC)cc1Cl	IL1B cytotox 87.1
CCOC(=O)c1sc(NC(=O)CSc2nc(-c3ccco3)cc(C(F)(F)F)n2)c(C(=O)OC(C)C)c1C	none
CCOC(=O)CNC(=O)C(Cc1ccccc1)NS(=O)(=O)c1cccs1 (stereo not given)	none
O=C(CN1CCOc2ccccc21)N1CCN(c2cccc(Cl)c2)CC1	none
CCOc1ccc(N(CC(=O)Nc2cccc(Cl)c2)S(=O)(=O)c2c(C)noc2C)cc1	none
CCC(C)(C)NC(=O)C(c1ccncc1)N(Cc1ccc(C)cc1)C(=O)c1csnn1 (stereo not given)	IL1B cytotox 90.1
Cc1ccc2c(c1)N(CC(=O)Nc1ccc3c(c1)OCCO3)C(=O)CO2	IL1B NFkB inh 99.3, IL1B cytotox 90.9
Cc1ccc(N(C)C(=O)N2CCN(c3ccccn3)CC2)cc1	NFkB transloc pot 66.7
c1ccc(-n2nc3c(ccc4cnnc43)[nH]2)cc1	none
COc1ccc(S(=O)(=O)NCc2cn3c(C)csc3n2)cc1F	Calb biofilm kill 21.3
CC(C)(C)OC(=O)CN1C(=O)C(Sc2n[nH]c(-c3ccccc3)n2)CCc2ccccc21 (stereo not given)	none (no result: Calb biofilm kill)
Cc1ccc(-c2nc3cccnc3o2)cc1NC(=O)COc1ccc(C(C)(C)C)cc1	EphB4 antag 82.2[fluorescence artefact?]
CCn1c(SCC(=O)Nc2cc3oc4ccccc4c3cc2OC)nnc1-c1cccs1	NFkB transloc pot 40.7
COc1ccc(CC(=O)Nc2ccc(-c3nnc(-c4ccccc4)o3)cc2)cc1OC	IL1B NFkB inh 91
COc1ccc(C(C)=O)cc1CSc1nc2cc(Cl)ccc2o1	IL1B cytotox 88
O=C(COC(=O)C1=COCCO1)NCCCc1ccccc1	none
CCC1Oc2ccccc2N(CC(=O)NCCCN2CCCCC2CC)C1=O (stereo not given)	none (no result: NFkB transloc pot, IL1B NFkB inh, EphB4 antag, IL1B cytotox)
C#CCOc1ccc(Br)cc1/C=N/O	IL1B NFkB inh 46.5
CC1CCC2(CC1)NC(=S)N(c1ccccc1)N2 (stereo not given)	Calb biofilm kill 83.3
Cc1nc(CNS(=O)(=O)c2ccc3c(c2)OCCO3)cs1	NFkB transloc pot 59.4
COc1cc(S(=O)(=O)n2nc(C)cc2C)c(OC)cc1Cl	IL1B NFkB inh 46.1
Cc1cccc(NC(=O)C2(C)CC3c4ccccc4C2c2ccccc23)c1 (stereo not given)	none (no result: Calb biofilm kill)

High-throughput results deposited in PubChem BioAssay by several laboratories.
